The list is not random: actives were taken first. Their share in the collection is about 4.4%.
TIM10 inh: growth inhibitors of isogenic TIM10 control yeast, primary screen, counter-screen for tim10-1 yeast inhibitor project, luminescence, uHTS | 330,000 compounds, 1.4% hits | AID 463195, 2010 | inhibition, % at 10 µM | S. cerevisiae TIM10 strain growth, BacTiter-Glo luminescence, 24 h;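 active = inhibition of 40% or more at the single tested concentration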;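 also: wild-type TIM10 isogenic control strain grown at permissive 25 °C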
SUMO Mot1 rescue: yeast Mot1-301 growth rescue at high temperature, primary screen, SUMOylation pathway inhibitor project, S. cerevisiae, ATP luminescence, 38.5C; S. cerevisiae Mot1-301 growth rescue; percent above DMSO median, 100 means doubled; growth rescue, % at 18.8 µM; 320,000 compounds, 1% hits; AID 2716, 2010;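 active = every valid replicate shows activation above 250% relative to neutral control wells; inactive = the rest, any valid replicate at or below 250%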;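 also: OY570 slx delta 5 strain wells were the positive control but not used for scaling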
tim23-1 inh: growth inhibitors of tim23-1 mutant yeast, primary screen, luminescence, uHTS; inhibition, % at 20 µM; AID 463212, 2010; S. cerevisiae tim23-1 growth, BacTiter-Glo luminescence, 24 h; 330,000 compounds, 1.3% hits;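 active = growth inhibition of the mutant yeast at or above 50%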;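 also: temperature-sensitive mutant grown at 25 °C; plate controls were DMSO-treated mutant yeast for no effect and medium wells lacking yeast for full effect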
PfHsp90 yeast 2: growth inhibition of PfHsp90-expressing yeast, primary screen, antimalarial PfHsp90 inhibitor project, S. cerevisiae, BacTiter-Glo luminescence, single point, set 2; AID 504621, 2011; BacTiter-Glo ATP, 48 h; yeast lacking PDR1 and PDR3 efflux regulators; inhibition, % at 9.4 µM; 310,000 compounds, 0.32% hits;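 active = every replicate shows inhibition above about 80%, whatever the replicate mean, limit read from the data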;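 also: 0% = DMSO neutral controls and 100% = 20 µM radicicol positive controls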
tim10-1 inh: growth inhibitors of tim10-1 mutant yeast, primary screen, luminescence, uHTS; S. cerevisiae tim10-1 ts strain growth, BacTiter-Glo, 24 h; inhibition, % at 20 µM; 330,000 compounds, 2.2% hits; AID 463190, 2010;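 active = inhibition of at least 40%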;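 also: mutant grown at 25 °C; 0% = DMSO wells with yeast and 100% = wells holding no yeast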
tim10-1 conf: growth inhibitors of tim10-1 mutant yeast, confirmation, single concentration, luminescence, S. cerevisiae; shares compounds with tim10-1 inh; S. cerevisiae tim10-1 ts strain growth, BacTiter-Glo, 24 h; inhibition, % at 20 µM; 7,400 compounds, 56% hits;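 active = inhibition of yeast growth at or above a set limit in either of two repeat tests at 20 µM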;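 also: tim10-1 mutant grown at permissive 25 °C to find synthetic lethal compounds; 0% = DMSO yeast wells and 100% = medium wells without yeast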
* marks the source's active call; other numbers are inactive results; / = no result shown.

SMILES	TIM10 inh	SUMO Mot1 rescue	tim23-1 inh	PfHsp90 yeast 2	tim10-1 inh	tim10-1 conf
O=C1CCc2cc(S(=O)(=O)NCc3ccc(F)cc3)cc3c2N1CCC3	3.8	0.1	-9.8	1.1	7.4	/
COc1ccc(OC)c(/C=C/C(=O)N(C)CC(=O)Nc2ccc(N3CCOCC3)cc2)c1	3.8	61.9	8.5	-9.1	5.5	/
CCOC(=O)C1CCN(c2cc3c(cc2NC(=O)c2ccccc2OCC)n(C)c(=O)n3C)CC1	-19.9	-16.0	30.4	-53.5	47.5*	-0.4
CC1CCN(c2ccc(S(=O)(=O)N3CCC(C)CC3)cc2N)CC1	19.0	5.0	37.7	-1.5	40.6*	29.5
C/C(=N\NC(=S)Nc1c(C)cccc1C)c1ccc(OC(F)F)cc1	31.7	5.3	16.6	-12.6	42.8*	41.0*
O=S(=O)(Nc1cc(S(=O)(=O)N2CCOCC2)ccc1Cl)c1ccccc1	5.0	-22.5	4.7	3.7	15.6	/
O=C(Nc1ccc(F)cc1)c1cc(S(=O)(=O)N2CCCCC2)ccc1F	7.6	-7.1	17.4	-5.9	42.3*	8.6
Cc1ccc(-n2nc3c(=O)n(CCCC(=O)NCc4ccc(F)cc4)nc(C)c3c2C)cc1	-0.9	3.0	11.2	2.5	4.9	/
Cc1ccc(OCC(=O)NC2CCS(=O)(=O)C2)c(C)c1 (centres undefined)	10.3	-15.6	0.7	0.3	-10.2	/
Cc1oc(=O)c(NC(=O)c2ccc(Cl)cc2)cc1C(=O)c1ccccc1	27.9	242.2	37.4	59.1	56.4*	57.1*
COc1cc(OC)cc(-c2c(-c3cccs3)c3cc(-c4ccc(C(N)=O)cc4)ccc3n2C)c1	3.3	18.2	5.0	4.9	0.7	/
CCC(C)C(=O)N1c2ccccc2C(=C2SC(C(=O)OC)=C(C(=O)OC)S2)C(=S)C1(C)C (centres undefined)	26.8	-3.2	32.2	-2.1	43.6*	28.9
COc1ccc(NC(=O)N(C)C[C@H]2Oc3c(NC(=O)C4CCCCC4)cccc3C(=O)N([C@H](C)CO)C[C@@H]2C)cc1	7.3	-10.0	16.5	-10.6	6.8	/
COc1ccc(Cl)cc1NC(=O)CNc1ccccc1CN(C)C1CCCCC1	16.8	-6.6	18.9	-10.5	43.0*	30.4*
Cc1ccc(C(c2c(C)[nH][nH]c2=O)c2c(C)[nH][nH]c2=O)cc1	11.4	2.9	20.4	7.5	42.1*	29.6
COC(=O)C(Nc1ccccc1Cl)(c1cc(C)c(O)c(C)c1)C(F)(F)F (centres undefined)	7.7	-30.5	23.5	-17.4	5.6	/
CC(C)OC(=O)C(=O)NNc1ccccc1	-25.9	258.8	-68.8	-0.6	-7.6	/
COc1ccc2c(c1)[C@H]1[C@H](CO2)[C@H](c2ccccc2)[C@]2(C)C(=O)N(CC3CCCO3)CC(=O)N12 (some centres undefined)	12.0	-13.4	7.8	17.2	2.8	/
Cc1cc(S(=O)(=O)N2CCCCC2CCNC(=O)C(=O)NCc2cccnc2)ccc1F (centres undefined)	10.7	-2.5	9.1	15.7	1.9	/
CC(=O)Nc1c(O)c2cccc3c2n(c1=O)CCC3	-4.6	-2.9	9.6	0.8	-21.2	/
N#CC1=C(SCC(=O)c2ccccc2)NC2=C(C(=O)CCC2)C1c1ccco1 (centres undefined)	20.7	-12.3	-25.8	0.1	48.7*	17.4
CCc1c(C)[nH]n(-c2nc(-c3ccccc3)cs2)c1=O	17.6	152.1	33.5	21.4	49.7*	31.1*
COc1ccc(-n2nc(C(=O)Nc3ccc(OC)c(OC)c3)c3c4ccccc4n(C)c3c2=O)cc1	17.4	-5.2	5.1	-84.5	41.1*	-1.2
CCN(CC)C(=O)[C@H]1C[C@H](CC(=O)NCc2ccc(OC)c(OC)c2)C(=O)N2CCc3c([nH]c4cc(-c5ccco5)ccc34)[C@]12C	-5.5	/	34.2	14.4	22.5	/
O=C(N[C@H]1C/C=C\C[C@H](CC(=O)N(CCO)Cc2ccccc2)C(=O)NC[C@H](c2ccccc2)OC1=O)OCC1c2ccccc2-c2ccccc21	1.9	8.2	2.3	-3.4	-2.6	/
CC(C)(C)C(=O)Nc1ccccc1C(=O)NCCC(=O)Nc1ccccc1	-0.8	21.0	-0.8	5.8	-19.2	/
COc1cccc(Cn2cc(-c3cccc(C(F)(F)F)c3)nn2)c1	-1.3	-12.0	-10.3	-20.1	41.9*	22.6
